Bioassay records: PubChem BioAssay, The Scripps Research Institute Molecular Screening Center
KLK7 zymogen act: proKLK7 (human) activation, primary screen; P49862; purified proKLK7, EDANS-DABCYL substrate fluorescence; 100% is mature enzyme control, 0% vehicle; activation, % at 7 µM; 0.9% of 370,000 active;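 active means activation above the mean of all tested compounds plus 3 SD, computed per campaign excluding outliers beyond control limits, cut at about 13% in these data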
ADAM17 inh: inhibitors of human ADAM17. recombinant ADAM17, EDANS/DABCYL FRET peptide cleavage. inhibition, % at 6.95 µM. 0.83% of 370,000 active. AID 720648;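 active means inhibition above the mean of compounds lying between control limits plus 3 SD, set per campaign, cut at about 8.5% in these data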;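 further: 0% = DMSO-only wells as the low control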
HGIII-sPLA2 inh: Inhibits HGIII-sPLA2 liposome hydrolysis, primary screen. Q9NZ20. QFRET BODIPY PC-A2 liposome hydrolysis, fluorescence. inhibition, % at 12.2 µM. 0.56% of 370,000 active;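 active means inhibition above mean plus 3 SD of compounds lying within the high and low control bounds, cut at about 19% in these data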;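 further: 0% = median of test compound wells and 100% = no enzyme DMSO wells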
ADAM10 inh: inhibitors of human ADAM10; AID 720582; inhibition, % at 7 µM; O14672; 0.62% of 370,000 active; recombinant ADAM10, EDANS/DABCYL FRET peptide cleavage, 3 h;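 active means inhibition above a per-campaign cutoff equal to the mean of compounds falling between control-based bounds plus 3 SD, cut at about 20% in these data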;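 further: 0% = DMSO wells while the 100% control is not disclosed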
PLCg1 inh: PLC-gamma1 (human) inhibition, primary screen; P19174; purified PLC-gamma1, fluorogenic substrate, fluorescence; inhibition, % at 12.2 µM; 0.84% of 370,000 active; AID 720700
PLCb3 inh: blocks human PLC-beta3 enzyme activity; Q01970; Purified PLC-beta3, fluorogenic substrate, fluorescence; inhibition, % at 12.2 µM; 0.18% of 370,000 active; AID 720704; in the data active means inhibition above about 11%;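 further: 0% = median of compound wells on plate and 100% = full blocker control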
PLCg1 ctr: inhibits human PLC-gamma1 in PLC-beta3 counter-screen; shares compounds with PLCg1 inh; purified PLC-gamma1, fluorogenic substrate, fluorescence; inhibition, % at 12.3 µM; 3.1% of 3,300 active
PLCbeta3 conf: confirmation of human PLC-beta3 inhibitors; shares compounds with PLCg1 inh; purified PLC-beta3, fluorogenic substrate fluorescence; inhibition, % at 12.3 µM; 1% of 3,300 active; in the data active means inhibition above about 11%
* hit, by the source's call; . = not tested or not shown. Only some compounds are listed: those with a hit (about 3.4% of all), similar ones and a draw of the others. Unless noted, no stated cut-off is given here; in the data, active means inhibition above about 9.5%; inactive means the rest.

SMILES | KLK7 zymogen act | ADAM17 inh | HGIII-sPLA2 inh | ADAM10 inh | PLCg1 inh | PLCb3 inh | PLCg1 ctr | PLCbeta3 conf
FC(F)(F)c1cc(CO[C@@H]2CCCN[C@@H]2c2ccccc2)cc(C(F)(F)F)c1 | 0 | 7 | -6 | 11 | 10* | 9 | -10 | -2
COCCC(=O)N1CCC(Oc2ccc(C(=O)N(C)CCCC3CCCC3)cc2)CC1 | 0 | 3 | 0 | 7 | 2 | -2 | . | .
CCCNC(=S)Nc1ccc(Nc2ccccc2)cc1 | 0 | 2 | -9 | 9 | 4 | 1 | . | .
COc1cccc(C2NC(=S)N(Cc3ccccc3)C(C)=C2C(C)=O)c1 (centres undefined) | 0 | -3 | 4 | -8 | 2 | -2 | . | .
O=c1oc2ccccc2c(O)c1C=NCc1ccccn1 | 0 | 4 | -7 | 7 | 12* | 9 | 1 | 1
COc1ccc(C2c3c(-c4ccccc4)n[nH]c3C(=O)N2c2ccc(C(=O)O)cc2)cc1 (centres undefined) | 0 | 4 | -16 | 9 | 11* | 6 | -4 | -5
O=C(CNCCC1=CCCCC1)Nc1ccccc1N1CCCCC1 | 0 | 4 | -1 | 12 | 12* | 5 | 0 | -1
CN(C)C(=O)/C(=C/c1cn(-c2ccccc2)nc1-c1cccc([N+](=O)[O-])c1)NC(=O)c1ccccc1 | 0 | 1 | 3 | 2 | 2 | 6 | . | .
CCn1c(SCC(=O)N2CCC(C)CC2)nc2c([nH]c3ccccc32)c1=O | -1 | -1 | 9 | -10 | 0 | 0 | . | .
O=C(NCC1CCCO1)c1ccc(-c2cccc(C(F)(F)F)c2)o1 (centres undefined) | 0 | -2 | 3 | -17 | 2 | -8 | . | .
CC(=O)N1CCc2ccccc2C1CC(=O)O (centres undefined) | 0 | -1 | 1 | 3 | 11* | -1 | 7 | 0
Clc1ccc(-c2csc(Nc3cccnc3)n2)cc1 | 0 | 4 | 10 | 10 | 10* | 7 | 0 | 0
CC(=NN1CCN(Cc2ccccc2Cl)CC1)c1ccc(O)cc1 | 0 | 1 | 11 | 3 | 16* | 10 | -3 | -4
CC(C)C12CN3CC(C(C)C)(CN(C1)C3c1ccc3c(c1)OCO3)C2=O (centres undefined) | 0 | 6 | 2 | 2 | 7 | 12* | -6 | -2
O=C(COC(=O)c1ccccc1O)Nc1cccc(S(=O)(=O)NC2=NCCCCC2)c1 | 3 | -3 | -3 | 10 | 0 | -6 | . | .
Cc1cc(C)c(OCC(=O)Nc2ccc(S(=O)(=O)N3CCCC3)cc2)c(C)c1 | 1 | -1 | 3 | -1 | -3 | -3 | . | .
Cc1nccn1CC(=O)c1ccc(O)c(O)c1 | 0 | -5 | 2 | 1 | -4 | -1 | . | .
O=C(C[C@@H]1C/C=C\C[C@@H](Cc2ccc(F)cc2)C(=O)OC[C@H]2CCCN2C1=O)NCCO | 2 | -8 | -4 | -5 | 0 | -3 | . | .
O=C(Nc1nc(C2C3CC4CC(C3)CC2C4)cs1)c1cc2cc([N+](=O)[O-])ccc2oc1=O (centres undefined) | 0 | 0 | 3 | -2 | 14* | 8 | 6 | -1
Cc1ccc(S(=O)(=O)CCc2nnc(NC(=O)C3CCCCC3)s2)cc1 | 0 | -6 | 8 | -4 | -2 | -9 | . | .
CN(C(=O)c1ccccc1)C1c2c(ccc3ccccc23)OCC1CO (centres undefined) | 0 | 0 | -6 | 3 | 10* | 4 | 8 | 11*
FC(F)(F)C1=CC(c2ccc(Cl)cc2)=NCCN1 | 0 | 2 | 5 | 6 | 11* | 4 | 7 | 6
CC1=C(C(=O)OC(C)C)C(C2CC=CCC2)NC(=O)N1 (centres undefined) | -1 | 4 | 5 | 10 | 12* | 3 | -4 | 0
COc1ccc(C(=O)NC2CC3CCCC(C2)N3CC(C)C)cc1 (centres undefined) | 0 | -2 | -1 | 0 | 9 | -5 | . | .
CC(=O)NC(CCS(C)(=O)=O)C(=O)Nc1cc(C)on1 (centres undefined) | 0 | 2 | 1 | 6 | 10* | 5 | -37 | 1
Oc1ccc2ccccc2c1C=NN1CCN(Cc2ccc(Cl)cc2)CC1 | 0 | -3 | -1 | -12 | -4 | -5 | . | .
CC(C)Oc1ccc(N2CC(C(=O)Nc3ccc(N4CCOCC4)cc3)CC2=O)cc1 (centres undefined) | 0 | 2 | -3 | 3 | 12* | 12* | 5 | 4
